Assay results reported in PubChem BioAssay AID588398 (Broad Institute, 2011).
About 110 (9.2%) of roughly 1,200 compounds were called active. Not shown: some 8% with an inconclusive outcome.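 How the source made its calls: active means pathway reporter half-maximal dose under half the control reporter's, or control reporter unaffected while pathway reporter is inhibited; inconclusive means either signal flat at 30 to 70% inhibition or poorly fitted; inactive means the rest.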 These entries were drawn from the full list. Measured potencies and affinities stand elsewhere.

Experiment: LMP1 TES1 pathway selectivity over dsRED control – imaging, HEK293T, dual-color eGFP/dsRED, cherry-picks, selectivity assay for LMP1 NF-kB inhibitor project, dose response (AID 588398)
Conditions: 48 h; HEK293T Tet-On dsRED counter-screen channel, at 19.5 µM (top of the series)

SMILES | outcome
CC1Cc2ccccc2N1c1ncnc(N)c1[N+](=O)[O-] (stereo not drawn) | inactive
CCCn1c(C)cc(C(=O)CN2C(=O)c3ccccc3S2(=O)=O)c1C | inactive
COc1cccc(/C=N/Nc2nccnc2Cl)c1O | inactive
COc1ccc(/C=C2\N=C(C)OC2=O)cc1[N+](=O)[O-] | inactive
CCN1CCN(Cc2ccc(NC(=O)c3ccc(C)c(NC(=O)c4cccc(-c5cn[nH]c(=O)c5)c4)c3)cc2C(F)(F)F)CC1 | inactive
Cc1cc(N)nc(=O)n1C1CC(O)C(CO)O1 (stereo not drawn) | inactive
N/C(=N\OC(=O)c1cccc(Br)c1)c1ccccn1 | inactive
COc1cc(C=C2CCCC(=Cc3ccc(OCC4CO4)c(OC)c3)C2=O)ccc1OCC1CO1 (stereo not drawn) | inactive
CS(=O)(=O)Nc1ccc(C2=NN(S(C)(=O)=O)C(c3ccccc3)C2)cc1 (stereo not drawn) | inactive
CCSc1nnc(NC(=O)CCn2c(=O)oc3ccccc32)s1 | inactive
c1nc(NCc2ccc3c(c2)OCO3)c2cc(-c3ccoc3)ccc2n1 | inactive
COc1ccc(N2C3=[N+](CC2(C)O)c2ccccc2CC3)cc1 (stereo not drawn) | inactive
c1ccc(-n2nnc3c(N4CCOCC4)ncnc32)cc1 | inactive
O=C(NCc1ccco1)C1CC(=O)N(c2cccc(Cl)c2)C1 (stereo not drawn) | inactive
COCCn1c(SCC(=O)NCc2ccco2)nnc1-c1c[nH]c2ccccc12 | inactive
O=C1CCC(C(=O)N2CCCCCC2)CN1CCc1ccc(Cl)cc1 (stereo not drawn) | inactive
COc1ccc(NC(=O)/C(C#N)=C/c2cc(C)n(-c3ccc(N4CCOCC4)c([N+](=O)[O-])c3)c2C)cc1 | inactive
CCOC(=O)c1cc(-c2ccccc2)n(CC(=O)Nc2cccc(OC)c2)c1C | inactive
CCOC(=O)c1nc(NCc2ccccc2F)c2ccccc2n1 | inactive
COc1cc(/C=N/NC(=O)c2cc(C34CC5CC(CC(C5)C3)C4)[nH]n2)ccc1O | inactive
COc1cc(/C=C2\SC(=S)N(NC(=O)c3ccncc3)C2=O)ccc1O | inactive
CCOC(=O)c1cn2nc(N3CCCC3)ccc2n1 | inactive

SMILES | outcome
COc1ccc2[nH]c(-c3ccc(C)cc3)cc(=O)c2c1 | inactive
Cc1ccc(C(=O)Nc2nnc(SCC(=O)N3CCCc4ccccc43)s2)cc1 | inactive
O=C(C1CC1)N1N=C(c2ccc(Br)cc2)CC1(O)C(F)(F)F (stereo not drawn) | inactive
COc1ccccc1OCc1ccc(C(=O)c2ccccc2)cc1 | inactive
COc1ccccc1C(=O)Nc1c[nH]c(=O)[nH]c1=O | inactive
COc1ccc(-c2csc(Nc3cccc(C)n3)n2)cc1OC | inactive
CS(=O)(=O)c1ccc(Sc2nc3ccccc3s2)c([N+](=O)[O-])c1 | inactive
O=C(Nc1ncc(Br)s1)C(Cc1ccccc1)n1cccc1 (stereo not drawn) | inactive
CCOc1ccccc1C(=O)NC1CC2CCCC(C1)N2Cc1nnnn1Cc1ccco1 (stereo not drawn) | inactive
O=c1cc(C2CCCCC2)[nH]c(=O)[nH]1 | inactive
Cc1ccc(-c2nc3cccnc3o2)cc1NC(=O)COc1ccc(C(C)(C)C)cc1 | inactive
CNC(=S)N1N=C(c2cccs2)CC1c1ccc(F)cc1 (stereo not drawn) | inactive
S=C(N/N=C/c1ccc2ncccc2c1)Nc1cccnc1 | inactive
Oc1ccc(C=NNC(=S)Nc2ccccc2)nc1 | inactive
Cn1cc(S(=O)(=O)N2CCN(C(=O)c3ccco3)CC2)c(=O)n(C)c1=O | inactive
Cn1cccc1C(=O)OCC(=O)Nc1ccc2c(c1)OCO2 | inactive
Cc1cc(C)nc(SCC(=O)OCN2C(=O)c3ccccc3C2=O)n1 | inactive
O=C(Nc1ccc(N2CCOCC2)cc1)c1cnccn1 | inactive
Cc1ccccc1C(=O)N1CCN(c2ccc(NC(=O)c3ccco3)cc2Cl)CC1 | inactive
O=C(CCCOc1ccccc1)N1CCN(c2ccccc2)CC1 | inactive
N#CC(C#N)c1ccnc2ccccc12 | inactive
COc1ccc(NC(=O)C[C@H]2C(=O)N(CCc3ccccc3)C[C@@H]2c2ccc(OC)cc2)cc1 | inactive

SMILES | outcome
COc1cc(OC)cc(-c2c(C#Cc3ccsc3)c3cc(-c4cc(OC)c(OC)c(OC)c4)ccc3n2C)c1 | inactive
COc1cccc(N=Nc2ccc(O)c3ncccc23)c1 | inactive
COc1cccc(C2Nc3ccc4ccccc4c3C3=C2C(=O)CC(C)(C)C3)c1OCC(=O)O (stereo not drawn) | inactive
COc1ccc(-n2c(C)c([N+](=O)[O-])c3ccc(O)c(CN(C)C)c32)cc1 | inactive
COc1ccc(/C=C2\SC(=O)N(CCCC(=O)Nc3ccc(C(=O)O)cc3)C2=O)cc1 | inactive
O=C(Nc1ccc2c(c1)OCCO2)c1ccccn1 | inactive
Cc1ccc(C(=O)Nc2ccc3c(c2)OCCO3)c(Cl)c1 | inactive
CCc1nc(SCC(=O)c2ccc3c(c2)OCCO3)c2ccccc2n1 | inactive
Cc1ccc(C(=O)Nc2ccc3c(c2)OCCO3)cc1 | inactive
O=C(CCCN1C(=O)[C@H]2CC=CC[C@H]2C1=O)NCc1nc(-c2ccc(Cl)cc2)no1 | inactive
CC1(C)CC(=O)C(CC2=C(O)CC(C)(C)CC2=O)=C(O)C1 | inactive
CC(C)CC1C(=O)N(Cc2cn(CC3CCCCC3)nn2)CCS(=O)(=O)N1Cc1ccc(-c2ccc(F)nc2)cc1 (stereo not drawn) | inactive
Cc1cc(=O)[nH]c(N=N/C(=N/Nc2ccccc2C)c2ccccc2)n1 | inactive
COC(=O)c1ccccc1NC(=O)CSc1nnnn1C | inactive
COc1ccc(S(=O)(=O)NCC(c2cccnc2)N2CCN(c3ccc(F)cc3)CC2)cc1C (stereo not drawn) | inactive
O=C(CCNc1cccc(F)c1)c1cc2ccccc2o1 | inactive
NC(=O)c1sc2nccc(Nc3ccccc3)c2c1N | inactive
Cc1nn(-c2ccccc2)c(Cl)c1C1C(C#N)=C(N)Oc2n[nH]c(C)c21 (stereo not drawn) | inactive
O=S(=O)(c1ccc2c(c1)C(=NO)c1cc(S(=O)(=O)N3CCCCC3)ccc1-2)N1CCCCC1 | inactive
COc1ccc(S(=O)(=O)N2CCOCC2)cc1NC(=O)COC(=O)CCS(=O)(=O)c1ccc(C)cc1 | inactive
Oc1ccc2ccccc2c1N=Nc1ccccn1 | inactive
c1ccc(C(=NNc2nc3ccccc3s2)c2ccccn2)cc1 | inactive

SMILES | outcome
CCOC(=O)c1sc(NC(=O)CNCc2ccccn2)c(C(=O)OCC)c1C | inactive
Oc1c(N=NC(=S)Nc2ccccc2F)c2ccccc2n1Cc1ccccc1 | inactive
COc1ccc(OCc2cccc(C(=O)NN)c2)cc1 | inactive
COc1ccc(C=C2OC(=O)C(C(C)=O)=C2O)cc1 | inactive
COc1ccc(-c2[nH]ncc2/C=N\NS(=O)(=O)c2ccc(Cl)cc2)cc1 | inactive
Cc1ccc(CCNC(=O)Cc2ccc(NC3=NC4CS(=O)(=O)CC4S3)cc2)cc1 (stereo not drawn) | inactive
O=C(NN1C(=O)C2C3C=CC(C4CC34)C2C1=O)c1cccc(Cl)c1 (stereo not drawn) | inactive
CCc1ccccc1NC(=O)COC(=O)c1c(C)nsc1NC | inactive
Oc1c(N=NC(=S)Nc2ccccc2F)c2ccccc2n1Cc1ccccc1Cl | inactive
O=c1cc(Cl)nc2ccccn12 | inactive
COc1ccc(-c2cc(C(=O)N3CCCC3)no2)cc1 | inactive
COc1ccc(CNC(=O)N2[C@H]3CC[C@@H]2C=C(c2ccc(F)cc2OCc2ccccc2)C3)cc1OC | inactive
COc1cc(C(=O)Oc2ccccc2/C=N/NC(=O)c2ccc(C)c(Cl)c2)cc(OC)c1OC | inactive
CCCC(=O)NCCCc1nc2ccccc2[nH]1 | inactive
O=C(Nc1nc(-c2ccccn2)cs1)c1ccc(Cl)s1 | inactive
O=C(c1ccccc1)C(CCC(CN1CCOCC1)C(=O)c1ccccc1)CN1CCOCC1 (stereo not drawn) | inactive
COc1ccc(C(=O)NCCN2CCOCC2)cc1[N+](=O)[O-] | inactive
CCON1C(=O)C2(CCCCC2)C(=O)C12C=CCCC2 (stereo not drawn) | inactive
COc1cc(N(C)C)c([N+](=O)[O-])cc1C(=O)N1CCN(Cc2ccccc2)CC1 | inactive
CC1CCN(C(=O)/C(=C\c2cccs2)NC(=O)c2ccccc2)CC1 | inactive
CCn1c(NC(=O)c2ccc(C)cc2)c2ccccc2nc1=O | inactive
COc1ccc2cc(-c3cc(C(=O)OCC(=O)Nc4c(C)n(C)n(-c5ccccc5)c4=O)c4ccccc4n3)ccc2c1 | inactive

SMILES | outcome
COc1ccc(N2Cc3ccccc3C2=O)cc1 | inactive
O=C(NCc1ccccc1Cl)C1CCCN1S(=O)(=O)c1ccc(F)cc1 (stereo not drawn) | inactive
CCc1cc(C(=O)Nc2ncccc2O)sc1C | inactive
O=C(Nc1ncccc1O)c1ccc(S(=O)(=O)NCc2ccco2)cc1 | inactive
COCCn1c(SCC(=O)N2CCc3ccccc32)nc2c(c1=O)SC(C)C2 (stereo not drawn) | inactive
COc1ccc(-c2csc3ncnc(NCCCO)c23)cc1 | inactive
COc1ccc(-c2oc3ncnc(NCCN4CCOCC4)c3c2-c2ccc(OC)cc2)cc1 | inactive
COc1ccc(-c2cc(C(F)(F)F)n3nc(C(=O)N4CCOCC4)nc3n2)cc1 | inactive
Cc1ccccc1C(=O)N1CCN(c2ccc(NC(=O)CSc3ccc(Cl)cc3)cc2)CC1 | inactive
CN(Cc1ccccc1)c1nc(N)c([N+](=O)[O-])c(NCc2ccccc2)n1 | inactive
CCC(C)Nc1nc(-c2ccccn2)nc2ccccc12 (stereo not drawn) | inactive
Cc1ccc(C)c(S(=O)(=O)N2CCN(CC(=O)N3CCc4ccccc4C3)CC2)c1 | inactive
CCOc1ccc(OCC(=O)Nc2nccs2)cc1 | inactive
O=C(c1ccc(COc2ccccc2Cl)o1)N1CCCC1 | inactive
Cc1cc(C)n2nc(CC(=O)NC3CCCCCC3)nc2n1 | inactive
CCOC(=O)c1cn2nc(N3CCCCC3)ccc2n1 | inactive
COc1ccc(CCC(=O)Nc2ccc(C)c([N+](=O)[O-])c2)cc1 | inactive
O=C(C=C1SCCS1)/C=C/c1ccco1 | inactive
Cc1ccccc1Cn1c(O)c(N=NC(=S)Nc2ccccc2F)c2ccccc21 | inactive
CCc1ccc(C(=O)COC(=O)c2cccc(N3C(=O)c4c(C)nc5ccccc5c4C3=O)c2)cc1 | inactive
